The source made the active and inactive calls. How the source made its calls: active means hit-call score of the fitted dose curve at least 0.9, where 1 is the maximum; inactive means score below 0.9.

Our source for the outcome and AC50 values is PubChem BioAssay (EPA / NIEHS).

Sequence of Hepatocyte nuclear factor 6 (Homo sapiens) (Q9UBC0 whole entry, looked up): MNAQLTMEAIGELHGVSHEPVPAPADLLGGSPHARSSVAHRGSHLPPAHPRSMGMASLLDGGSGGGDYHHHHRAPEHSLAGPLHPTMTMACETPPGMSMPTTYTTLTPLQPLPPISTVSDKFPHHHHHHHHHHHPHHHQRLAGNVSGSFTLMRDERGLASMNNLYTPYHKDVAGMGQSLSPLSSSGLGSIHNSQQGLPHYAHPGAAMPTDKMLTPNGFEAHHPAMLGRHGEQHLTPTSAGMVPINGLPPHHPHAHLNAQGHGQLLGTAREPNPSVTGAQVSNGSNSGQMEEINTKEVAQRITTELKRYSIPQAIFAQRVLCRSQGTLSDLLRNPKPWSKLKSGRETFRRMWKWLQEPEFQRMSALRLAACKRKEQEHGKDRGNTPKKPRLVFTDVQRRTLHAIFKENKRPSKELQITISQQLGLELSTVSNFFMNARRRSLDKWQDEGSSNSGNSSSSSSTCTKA

This assay concerns the target Hepatocyte nuclear factor 6 (Homo sapiens) (UniProt Q9UBC0). The experiment in a line: ATG_HNF6_CIS: Attagene CIS-FACTORIAL HepG2 Assay for human Hepatocyte Nuclear Factor 6 (HNF6) (AID 2282952). Conditions: HepG2 Attagene cis-factorial HNF6 reporter transcription; actives raise or lower the signal. The protocol:
ATG_CIS is a cell-based, multiplexed-readout assay that uses HepG2, a human liver cell line, with measurements taken at 24 hours after chemical dosing in a 24-well plate.ATG_HNF6_CIS is one of 52 assay component(s) measured or calculated from the ATG_CIS assay. It is designed to make measurements of mRNA induction, a form of inducible reporter, as detected with fluorescence intensity signals by Reverse transcription polymerase chain reaction (RT-PCR) and Capillary electrophoresis technology.Data from the assay component ATG_HNF6_CIS was analyzed into 1 assay endpoint. This assay endpoint, ATG_HNF6_CIS, was analyzed with bidirectional fitting relative to DMSO as the negative control and baseline of activity. Using a type of inducible reporter, measures of mRNA for gain or loss-of-signal activity can be used to understand the reporter gene at the transcription factor-level as they relate to the gene ONECUT1. Furthermore, this assay endpoint can be referred to as a primary readout, because this assay has produced multiple assay endpoints where this one serves a reporter gene function. To generalize the intended target to other relatable targets, this assay endpoint is annotated to the dna binding intended target family, where the subfamily is homeobox protein.
Human liver HepG2 cells are transiently transfected with multiple reporter transcription units (MRTUs) in 6-well plates using FuGene 6 reagent (Roche; 3 ml FuGene/1 mg DNA). The MRTU constructs are regulated by a cis-regulating element (promoter). […] A major difference between the CIS and TRANS system is that in CIS activities of endogenous TFs are measured, whereas the TRANS assay evaluates changes in activities of exogenous, chimeric NR-Gal4 proteins. […] At the end of 24 hour incubation, total RNA was isolated using TriZol reagent (Invitrogen). The isolated RNA is then reverse-transcribed using oligo(dT) primer and Mo-MLV reverse transcriptase (Invitrogen) with DNAse I (Ambion) treatment for 30 min. The one-tenth of the produced cDNA was amplified by PCR using Taq DNA polymerase (Invitrogen) and two reporter sequence-specific primers. The PCR products were fluorescently labeled by primer extension with 6-arboxyfluorescein (6-FAM) 5'-labeled reporter sequence-specific primer (2 min at 95 C, 20 s at 68 C and 10 min at 72 C) and these products were digested with 5U of HpaI (New England Biolabs) for 2h at 37 C. The fragments were purified using Qiaquick PCR columns (Qiagen), analyzed on an ABI 3130xL genetic analyzer (Applied Biosystems) with peak positions identified by using a set of X-rhodamine (ROX)-labeled MapMarker1000 molecular weight standards (BioVentures). The raw capillary electrophoresis data was processed using Attagraph software (Attagene).
Regarding `CCC(=O)OC(C)c1ccccc1` (stereo not given), the result was inactive.

For `CCN(CCO)S(=O)(=O)C(F)(F)C(F)(F)C(F)(F)C(F)(F)C(F)(F)C(F)(F)C(F)(F)C(F)(F)F`, the outcome was inactive.

In the case of `NC(=O)C(F)(F)C(F)(F)C(F)(F)C(F)F`, the compound was called inactive.

As to `O=S(=O)(O)c1ccc(Cl)cc1`, the call was inactive.

Turning to `Oc1ccc(C2(c3ccc(O)c(C4CCCCC4)c3)CCCCC2)cc1C1CCCCC1`, the compound was classed as inactive.

Regarding `CCC/C=C/CO`, the call was inactive.

For `CCCCOC(=O)[C@H](C)O`, the result was inactive.

As to `O=S(=O)(O)CCC(F)(F)C(F)(F)C(F)(F)C(F)(F)C(F)(F)C(F)(F)C(F)(F)C(F)(F)F`, the call was inactive.

Consider `O=c1[nH]cccc1O`, for which the result was inactive.

On to `Nc1cc([N+](=O)[O-])cc(Cl)c1O`, for which the result was inactive.

Consider `Cc1ccc(O)c(-n2nc3ccccc3n2)c1`, for which the compound was classed as inactive.

Consider `COCCOCCC[Si](C)(O[Si](C)(C)C)O[Si](C)(C)C`, for which the result was inactive.

Take `Cc1cc(=O)[nH]c(C(C)C)n1`: the result was inactive.

Regarding `O=C(F)C1(F)C(F)(F)C(F)(F)C(F)(F)C(F)(F)C1(F)F`, the outcome was inactive.

With `CC1=CC2C3C=CC(C3)C2C1C` (stereo not given), the compound was called inactive.

With `O=S(=O)(OCC(F)(F)F)C(F)(F)C(F)(F)C(F)(F)C(F)(F)F`, the compound was called inactive.

As to `COc1ccccc1C=O`, the compound was called inactive.

`F[Si-2](F)(F)(F)(F)F`: the compound was called inactive.

On to `Nc1cccnc1N`, for which the compound was classed as inactive.

As for `C[Si](Cl)(Cl)CCC(F)(F)C(F)(F)C(F)(F)C(F)(F)C(F)(F)C(F)(F)F`, the compound was called inactive.

`O=C1C=CC(=O)N1c1ccccc1`: the call was inactive.

With `CCN(CC)c1ccc(C=O)c(O)c1`, the compound was classed as inactive.

`C[C@]12CC[C@H]3C(=CCc4cc(O)ccc43)[C@@H]1CCC2=O`: the compound was called inactive.

As for `O=C(c1ccccc1)c1ccc(O)cc1O`, the compound was called inactive.

With `C=CC(=O)OCC(F)(F)C(F)(F)C(F)(F)COC(=O)C=C`, the call was inactive.

With `CC(C)OC=O`, the compound was called inactive.

For the compound `O=C(O)C(F)(F)C(F)(F)C(F)(F)OC(F)(C(F)(F)F)C(F)(F)F`, the compound was called inactive.

For the compound `CCCCCCCC/C=C\CCCCCCCC(=O)OCC(O)CO` (stereo not given), the compound was classed as inactive.

On to `FC(F)(F)C(F)(F)C(F)(F)CC1CO1` (stereo not given), for which the call was inactive.

As to `NC(=O)C(F)(F)C(F)(F)C(F)(F)F`, the result was inactive.

`Cc1cc(O)c(C(C)(C)C)cc1C(C)(C)C`: the result was inactive.

As to `OCC1CCCO1` (stereo not given), the compound was classed as inactive.

Consider `CC(O)C#CC(C)O` (stereo not given), for which the half-maximal activity concentration (AC50) was 70.5 µM (active).

Turning to `C=C(C)CCCC`, the result was inactive.

For `CN1CN(C)CN(C)C1`, the outcome was inactive.

For the compound `CCCCCCCCCCCCCCCCC`, the result was inactive.

Regarding `CN(C)C(C)(C)CO`, the result was inactive.

`O=C=Nc1cccc2c(N=C=O)cccc12`: the compound was classed as inactive.

In the case of `CO[Si](C)(CCC(F)(F)C(F)(F)C(F)(F)C(F)(F)C(F)(F)C(F)(F)F)OC`, the compound was called inactive.

For `C#CC(O)CCC` (stereo not given), the compound was classed as inactive.
